Among the data in PubChem BioAssay (EPA / NIEHS) are outcome and AC50 values, retold here.

Test [1] concerns the target human Casein Kinase 1-delta (CK1D), CSNK1D (gene 1453) (UniProt P48730). The test can be described thus: NVS_ENZ_hCK1D: NovaScreen (NVS) Enzymatic Assay for human Casein Kinase 1-delta (CK1D) (AID 2283148). Put shortly:
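Recombinant human CK1-delta, cell-free; fluorescent substrate with electrophoretic mobility-shift separation of product, read 1 h after dosing. Single 25 uM duplicate screen, then concentration-response up to 50 uM; loss of signal vs DMSO.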

In test [2] the target is human LYN Proto-Oncogene, Src family Tyrosine Kinase (LynA), LYN (gene 4067) (UniProt P07948). The test can be described thus: NVS_ENZ_hLynA: NovaScreen (NVS) Enzymatic Assay for human LYN Proto-Oncogene, Src family Tyrosine Kinase (LynA) (AID 2283173). In a few lines: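 Recombinant kinase with fluorescent substrate; product separated from substrate by electrophoretic mobility shift and read 1 h after dosing. Duplicate screen at 25 uM, then concentration-response up to 50 uM; activity scored as signal loss against DMSO.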

In test [3] the target is human Matrix Metalloproteinase-7 (MMP7), MMP7 (gene 4316) (UniProt P09237). The test can be described thus: NVS_ENZ_hMMP7: NovaScreen (NVS) Enzymatic Assay for human Matrix Metalloproteinase-7 (MMP7) (AID 2283183). Put shortly:
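Compounds first tested at 25 uM in duplicate, then at up to 50 uM in concentration series if active. Protease activity measured by fluorescence intensity 1 h after dosing, with fitting relative to DMSO.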

In test [4] the target is human Esterase Plasma (ES), BCHE (gene 590) (UniProt P06276). The test can be described thus: NVS_ENZ_hES: NovaScreen (NVS) Enzymatic Assay for human Esterase Plasma (ES) (AID 2283157). In a few lines: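 Primary single-concentration screen at 25 uM in duplicate, then concentration-response to a 50 uM top dose. Human plasma esterase activity detected colorimetrically after 0.25 h incubation, with DMSO as baseline.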

Test [5] concerns the target human Matrix Metalloproteinase-3 (MMP3), MMP3 (gene 4314) (UniProt P08254). The test can be described thus: NVS_ENZ_hMMP3: NovaScreen (NVS) Enzymatic Assay for human Matrix Metalloproteinase-3 (MMP3) (AID 2283185). Put shortly:
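Fluorescent substrate turnover by recombinant MMP3 read after 1 h, signal loss scored against DMSO. Compounds first run in duplicate at 25 uM single dose, then actives confirmed by concentration series.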

Test [6] has as its target human Elastase, ELANE (gene 1991) (UniProt P08246). The test can be described thus: NVS_ENZ_hElastase: NovaScreen (NVS) Enzymatic Assay for human Elastase (AID 2283153). Put shortly:
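Concentration-response to 50 uM max, run singly for chemicals passing a threshold (e.g., 30% inhibition) in a duplicate 25 uM single-point screen. Neutrophil-derived human elastase, absorbance read-out of enzyme activity at 1.5 h; DMSO baseline.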

Test [7] concerns the target Glycogen synthase kinase-3 beta (Homo sapiens) (UniProt P49841). The test can be described thus: NVS_ENZ_hGSK3b: NovaScreen (NVS) Enzymatic Assay for human Glycogen Synthase Kinase-3 beta (GSK3b) (AID 2283165). In a few lines: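 Recombinant enzyme with specific fluorescent substrate, 1 h, product separated by electrophoretic mobility shift. Primary duplicate screen at 25 uM; actives (e.g. 30% inhibition) followed in singleton concentration-response to 50 uM. Signal loss fitted versus DMSO.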

The target in test [8] is Collagenase 3 (Homo sapiens) (UniProt P45452). The test can be described thus: NVS_ENZ_hMMP13: NovaScreen (NVS) Enzymatic Assay for human Matrix Metalloproteinase-13 (MMP13) (AID 2283182). Put shortly: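 Recombinant MMP13 cleaving fluorescent substrate, cell-free, measured 1 h after dosing. Primary duplicate screen at 25 uM; actives tested in concentration-response up to 50 uM; loss of signal relative to DMSO.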

In test [9] the target is human Matrix Metalloproteinase-2 (MMP2), MMP2 (gene 4313) (UniProt P08253). The test can be described thus: NVS_ENZ_hMMP2: NovaScreen (NVS) Enzymatic Assay for human Matrix Metalloproteinase-2 (MMP2) (AID 2283184). Put shortly: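 Compounds first screened in duplicate at a single 25 uM, with actives followed up in concentration series. Recombinant human MMP2 cleaves a fluorogenic substrate; fluorescence taken at 1 h, inhibition fitted relative to DMSO.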

Test [10] deals with human Colony Stimulating Factor 1 Receptor (CSF1R), CSF1R (gene 1436) (UniProt P07333). The test can be described thus: NVS_ENZ_hCSF1R: NovaScreen (NVS) Enzymatic Assay for human Colony Stimulating Factor 1 Receptor (CSF1R) (AID 2283150). Put shortly:
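Compounds screened in duplicate at 25 uM, then concentration-response (top 50 uM) for those passing threshold such as 30% inhibition; recombinant CSF1R activity measured 1 h post-dosing via fluorescent substrate/product mobility-shift separation, loss of signal versus DMSO.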

For test [11], the target named is human MAP Kinase-Activated Protein Kinase 2 (MAPKAPK2), MAPKAPK2 (gene 9261) (UniProt P49137). The test can be described thus: NVS_ENZ_hMAPKAPK2: NovaScreen (NVS) Enzymatic Assay for human MAP Kinase-Activated Protein Kinase 2 (MAPKAPK2) (AID 2283178). In a few lines: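 Chemicals screened in duplicate at 25 uM, then to 50 uM top concentration in concentration-response, against recombinant human MAPKAPK2; substrate conversion read 1 hr post-dosing by fluorescence after electrophoretic mobility-shift separation, loss-of-signal relative to DMSO.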

The target in test [12] is Histone deacetylase 3 (Homo sapiens) (UniProt O15379). The test can be described thus: NVS_ENZ_hHDAC3: NovaScreen (NVS) Enzymatic Assay for human Histone Deacetylase 3 (HDAC3) (AID 2283163). Put shortly:
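Cell-free enzyme format: loss of fluorescent product after mobility-shift separation, 1 h incubation, recombinant human HDAC3. Single 25 uM duplicate screen first, then concentration series to a 50 uM top for hits; DMSO as baseline.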

For test [13], the target named is human Ephrin type-A Receptor 1 (EphA1), EPHA1 (gene 2041) (UniProt P21709). The test can be described thus: NVS_ENZ_hEphA1: NovaScreen (NVS) Enzymatic Assay for human Ephrin type-A Receptor 1 (EphA1) (AID 2283158).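 Note: activity is signal loss versus DMSO meaning EphA1 kinase inhibition.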 Put shortly:
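Cell-free enzymatic assay with recombinant EphA1 and fluorescent substrate; product separated by electrophoretic mobility shift, fluorescence intensity read 1 hour after dosing. Loss of signal versus DMSO baseline; primary duplicate screen at 25 uM, actives followed to 50 uM top concentration.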

In test [14] the target is human Janus Kinase 2 (Jak2), JAK2 (gene 3717) (UniProt O60674). The test can be described thus: NVS_ENZ_hJak2: NovaScreen (NVS) Enzymatic Assay for human Janus Kinase 2 (Jak2) (AID 2283169). In a few lines: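 Single-point duplicate screen at 25 uM, with hits run in concentration series to a 50 uM top dose. Substrate-product separation by mobility shift with fluorescence detection, 1 h post-dosing; DMSO baseline.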

Test [15] concerns the target human Mitogen- and Stress-activated Protein Kinase-1 (Msk1), RPS6KA5 (gene 9252) (UniProt O75582). The test can be described thus: NVS_ENZ_hMsk1: NovaScreen (NVS) Enzymatic Assay for human Mitogen- and Stress-activated Protein Kinase-1 (Msk1) (AID 2283187). In a few lines:
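Chemicals first run in duplicate at 25 uM, with actives followed up in singleton concentration series to 50 uM maximum. Enzyme activity came from substrate/product mobility-shift separation with fluorescence detection after 1 h incubation of the recombinant protein.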

Test [16] has as its target human FYN Proto-Oncogene, Src family Tyrosine Kinase (Fyn), FYN (gene 2534) (UniProt P06241). The test can be described thus: NVS_ENZ_hFyn: NovaScreen (NVS) Enzymatic Assay for human FYN Proto-Oncogene, Src family Tyrosine Kinase (Fyn) (AID 2283161). Put shortly:
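Cell-free kinase activity read by fluorescence after mobility-shift separation of substrate and product, 1 h post-dose. Initial single concentration 25 uM in duplicate, then concentration-response follow-up; DMSO baseline.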

The target in test [17] is human c-Jun N-terminal Kinases (JNK2), MAPK9 (gene 5601) (UniProt P45984). The test can be described thus: NVS_ENZ_hJNK2: NovaScreen (NVS) Enzymatic Assay for human c-Jun N-terminal Kinases (JNK2) (AID 2283171). In a few lines:
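Chemicals first tested in duplicate at 25 uM, then in singleton concentration series up to 50 uM, against extracted JNK2 enzyme. Activity loss read by fluorescence with mobility-shift separation 1 h post-dose; DMSO baseline.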

Test [18] concerns the target Mitogen-activated protein kinase 3 (Homo sapiens) (UniProt P27361). The test can be described thus: NVS_ENZ_hMAPK3: NovaScreen (NVS) Enzymatic Assay for human Mitogen-Activated Protein Kinase 3 (MAPK 3) (AID 2283177). In a few lines: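 Chemicals were first tested in duplicate at 25 uM, with hits re-run as concentration series (max 50 uM). Recombinant enzyme activity, measured 1 h post-dose in a cell-free format, was read by fluorescence/mobility shift relative to DMSO.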

The target in test [19] is human Dual Specificity Protein Phosphatase 3 (DUSP3), DUSP3 (gene 1845) (UniProt P51452). The test can be described thus: NVS_ENZ_hDUSP3: NovaScreen (NVS) Enzymatic Assay for human Dual Specificity Protein Phosphatase 3 (DUSP3) (AID 2283152).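 Note: phosphatase activity of recombinant human DUSP3 on a fluorogenic substrate without cells.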 Put shortly:
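Cell-free fluorescence-intensity enzyme activity assay with recombinant protein and substrate; loss of signal fitted relative to DMSO baseline. Primary screen in duplicate at 25 uM, actives then run in concentration series; measured 0 h after dosing.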

Results filed as inconclusive are left out. The source made the active and inactive calls. Rule for the calls: active = hit-call score of the fitted dose curve at least 0.9, where 1 is the maximum; inconclusive = response in the unintended direction; inactive = score below 0.9.

human Casein Kinase 1-delta (CK1D), CSNK1D (gene 1453), sequence (P48730 whole entry, looked up): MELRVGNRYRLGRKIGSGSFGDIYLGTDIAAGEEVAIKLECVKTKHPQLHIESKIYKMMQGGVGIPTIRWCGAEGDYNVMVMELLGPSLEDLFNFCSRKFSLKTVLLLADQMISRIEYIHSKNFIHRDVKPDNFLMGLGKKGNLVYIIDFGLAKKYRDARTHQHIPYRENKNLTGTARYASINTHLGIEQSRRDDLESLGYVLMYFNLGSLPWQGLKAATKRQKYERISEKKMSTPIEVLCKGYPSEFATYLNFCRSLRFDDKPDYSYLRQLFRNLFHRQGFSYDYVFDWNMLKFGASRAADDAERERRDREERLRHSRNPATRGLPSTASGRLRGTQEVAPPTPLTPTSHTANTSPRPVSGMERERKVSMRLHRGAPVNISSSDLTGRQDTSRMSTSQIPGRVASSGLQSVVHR
Histone deacetylase 3 (Homo sapiens), sequence (O15379 whole entry, looked up): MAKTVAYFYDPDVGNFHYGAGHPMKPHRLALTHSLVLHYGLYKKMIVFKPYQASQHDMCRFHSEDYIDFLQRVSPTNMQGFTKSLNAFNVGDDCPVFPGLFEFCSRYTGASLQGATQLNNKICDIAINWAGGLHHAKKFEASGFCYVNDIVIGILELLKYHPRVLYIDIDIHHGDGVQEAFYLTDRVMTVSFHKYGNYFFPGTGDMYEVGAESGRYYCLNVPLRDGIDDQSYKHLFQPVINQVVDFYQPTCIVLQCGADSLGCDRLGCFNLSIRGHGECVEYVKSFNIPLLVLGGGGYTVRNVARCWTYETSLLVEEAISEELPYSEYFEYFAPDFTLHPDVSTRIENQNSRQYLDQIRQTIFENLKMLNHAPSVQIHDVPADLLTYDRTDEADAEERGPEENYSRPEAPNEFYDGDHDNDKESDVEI
Glycogen synthase kinase-3 beta (Homo sapiens), sequence (P49841 whole entry, looked up): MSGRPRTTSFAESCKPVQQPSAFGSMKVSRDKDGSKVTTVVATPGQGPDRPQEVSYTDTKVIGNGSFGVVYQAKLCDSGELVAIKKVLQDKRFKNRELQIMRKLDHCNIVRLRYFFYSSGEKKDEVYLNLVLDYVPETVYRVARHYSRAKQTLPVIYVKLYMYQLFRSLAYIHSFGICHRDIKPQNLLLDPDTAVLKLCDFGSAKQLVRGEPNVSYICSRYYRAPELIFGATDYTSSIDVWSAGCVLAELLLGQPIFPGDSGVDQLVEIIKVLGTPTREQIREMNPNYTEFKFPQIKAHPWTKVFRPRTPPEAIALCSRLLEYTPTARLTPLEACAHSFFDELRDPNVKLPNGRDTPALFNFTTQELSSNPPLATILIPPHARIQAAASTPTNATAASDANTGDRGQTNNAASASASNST
human Colony Stimulating Factor 1 Receptor (CSF1R), CSF1R (gene 1436), sequence (P07333 whole entry, looked up): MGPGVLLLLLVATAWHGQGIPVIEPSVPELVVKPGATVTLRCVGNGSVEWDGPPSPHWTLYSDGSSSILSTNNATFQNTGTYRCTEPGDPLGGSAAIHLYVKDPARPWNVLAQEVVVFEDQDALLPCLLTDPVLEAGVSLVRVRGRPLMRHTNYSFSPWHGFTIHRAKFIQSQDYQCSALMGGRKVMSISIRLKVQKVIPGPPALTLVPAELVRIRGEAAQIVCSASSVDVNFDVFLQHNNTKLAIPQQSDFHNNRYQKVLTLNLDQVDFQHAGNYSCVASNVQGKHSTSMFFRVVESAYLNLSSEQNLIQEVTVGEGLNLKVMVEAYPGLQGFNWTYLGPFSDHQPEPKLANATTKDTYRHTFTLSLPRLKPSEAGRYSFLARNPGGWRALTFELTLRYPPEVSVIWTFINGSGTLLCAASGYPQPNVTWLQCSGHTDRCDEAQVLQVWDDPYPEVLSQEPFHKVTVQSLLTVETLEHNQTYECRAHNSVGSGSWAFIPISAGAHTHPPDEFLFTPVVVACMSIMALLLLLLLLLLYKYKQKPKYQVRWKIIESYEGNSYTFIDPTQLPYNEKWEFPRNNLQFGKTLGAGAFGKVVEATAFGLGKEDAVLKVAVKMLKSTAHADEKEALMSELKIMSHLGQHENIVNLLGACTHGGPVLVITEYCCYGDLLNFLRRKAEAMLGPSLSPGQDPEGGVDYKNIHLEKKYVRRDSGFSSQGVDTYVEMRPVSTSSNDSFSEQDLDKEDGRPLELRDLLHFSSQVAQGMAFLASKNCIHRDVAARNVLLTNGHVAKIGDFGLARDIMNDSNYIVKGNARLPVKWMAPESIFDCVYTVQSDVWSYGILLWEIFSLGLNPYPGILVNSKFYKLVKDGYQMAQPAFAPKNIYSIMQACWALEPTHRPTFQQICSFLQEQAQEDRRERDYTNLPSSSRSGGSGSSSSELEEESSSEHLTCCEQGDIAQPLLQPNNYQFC
human Esterase Plasma (ES), BCHE (gene 590), sequence (P06276 whole entry, looked up): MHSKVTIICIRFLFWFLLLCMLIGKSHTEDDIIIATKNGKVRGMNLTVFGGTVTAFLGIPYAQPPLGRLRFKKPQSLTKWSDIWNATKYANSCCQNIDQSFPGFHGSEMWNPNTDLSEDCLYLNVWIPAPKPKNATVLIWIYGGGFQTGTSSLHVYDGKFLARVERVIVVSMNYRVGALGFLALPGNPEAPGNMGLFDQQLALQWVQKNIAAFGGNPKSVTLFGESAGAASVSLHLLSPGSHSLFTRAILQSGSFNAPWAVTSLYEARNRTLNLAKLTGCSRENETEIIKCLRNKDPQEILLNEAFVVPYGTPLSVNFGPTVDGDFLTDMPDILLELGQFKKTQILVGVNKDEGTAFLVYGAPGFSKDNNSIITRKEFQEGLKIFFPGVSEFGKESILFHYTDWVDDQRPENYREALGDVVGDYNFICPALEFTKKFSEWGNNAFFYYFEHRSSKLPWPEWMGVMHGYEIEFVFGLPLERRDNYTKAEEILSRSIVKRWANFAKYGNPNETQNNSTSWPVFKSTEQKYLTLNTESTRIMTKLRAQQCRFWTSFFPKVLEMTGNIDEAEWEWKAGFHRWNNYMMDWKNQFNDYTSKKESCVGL
human LYN Proto-Oncogene, Src family Tyrosine Kinase (LynA), LYN (gene 4067), sequence (P07948 whole entry, looked up): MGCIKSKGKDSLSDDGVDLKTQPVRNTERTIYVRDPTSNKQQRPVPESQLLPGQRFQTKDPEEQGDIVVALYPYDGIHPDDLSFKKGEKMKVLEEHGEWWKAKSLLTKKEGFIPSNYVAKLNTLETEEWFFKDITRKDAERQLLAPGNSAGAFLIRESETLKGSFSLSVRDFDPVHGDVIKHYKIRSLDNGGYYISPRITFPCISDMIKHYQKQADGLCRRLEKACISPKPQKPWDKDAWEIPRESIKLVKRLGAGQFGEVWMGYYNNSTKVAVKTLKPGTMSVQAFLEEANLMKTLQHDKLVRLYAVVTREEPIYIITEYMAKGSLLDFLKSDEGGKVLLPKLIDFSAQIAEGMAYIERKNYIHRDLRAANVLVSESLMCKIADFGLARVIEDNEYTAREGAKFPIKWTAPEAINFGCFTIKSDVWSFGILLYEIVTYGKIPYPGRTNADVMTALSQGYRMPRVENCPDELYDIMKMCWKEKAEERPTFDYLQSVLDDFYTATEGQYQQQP
human Matrix Metalloproteinase-3 (MMP3), MMP3 (gene 4314), sequence (P08254 whole entry, looked up): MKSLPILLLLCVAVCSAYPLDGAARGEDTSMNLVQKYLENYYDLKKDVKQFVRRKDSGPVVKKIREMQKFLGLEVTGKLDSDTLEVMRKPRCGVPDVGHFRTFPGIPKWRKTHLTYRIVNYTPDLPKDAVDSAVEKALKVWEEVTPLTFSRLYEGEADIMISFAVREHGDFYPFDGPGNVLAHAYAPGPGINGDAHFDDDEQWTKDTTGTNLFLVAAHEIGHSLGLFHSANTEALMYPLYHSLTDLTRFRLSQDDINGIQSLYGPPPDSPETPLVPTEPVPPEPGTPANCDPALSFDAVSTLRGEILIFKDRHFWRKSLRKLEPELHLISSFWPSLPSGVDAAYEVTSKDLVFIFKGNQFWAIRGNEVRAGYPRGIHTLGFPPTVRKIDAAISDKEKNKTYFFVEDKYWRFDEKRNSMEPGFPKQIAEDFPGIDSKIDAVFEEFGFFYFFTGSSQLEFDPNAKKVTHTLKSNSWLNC
human Elastase, ELANE (gene 1991), sequence (P08246 whole entry, looked up): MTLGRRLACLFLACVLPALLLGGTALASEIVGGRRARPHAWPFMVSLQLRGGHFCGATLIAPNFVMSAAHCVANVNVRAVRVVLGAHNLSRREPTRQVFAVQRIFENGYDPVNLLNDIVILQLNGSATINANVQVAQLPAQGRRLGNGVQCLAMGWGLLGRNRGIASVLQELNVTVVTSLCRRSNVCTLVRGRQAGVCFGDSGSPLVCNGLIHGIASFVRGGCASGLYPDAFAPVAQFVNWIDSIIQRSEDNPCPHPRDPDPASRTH
human Matrix Metalloproteinase-2 (MMP2), MMP2 (gene 4313), sequence (P08253 whole entry, looked up): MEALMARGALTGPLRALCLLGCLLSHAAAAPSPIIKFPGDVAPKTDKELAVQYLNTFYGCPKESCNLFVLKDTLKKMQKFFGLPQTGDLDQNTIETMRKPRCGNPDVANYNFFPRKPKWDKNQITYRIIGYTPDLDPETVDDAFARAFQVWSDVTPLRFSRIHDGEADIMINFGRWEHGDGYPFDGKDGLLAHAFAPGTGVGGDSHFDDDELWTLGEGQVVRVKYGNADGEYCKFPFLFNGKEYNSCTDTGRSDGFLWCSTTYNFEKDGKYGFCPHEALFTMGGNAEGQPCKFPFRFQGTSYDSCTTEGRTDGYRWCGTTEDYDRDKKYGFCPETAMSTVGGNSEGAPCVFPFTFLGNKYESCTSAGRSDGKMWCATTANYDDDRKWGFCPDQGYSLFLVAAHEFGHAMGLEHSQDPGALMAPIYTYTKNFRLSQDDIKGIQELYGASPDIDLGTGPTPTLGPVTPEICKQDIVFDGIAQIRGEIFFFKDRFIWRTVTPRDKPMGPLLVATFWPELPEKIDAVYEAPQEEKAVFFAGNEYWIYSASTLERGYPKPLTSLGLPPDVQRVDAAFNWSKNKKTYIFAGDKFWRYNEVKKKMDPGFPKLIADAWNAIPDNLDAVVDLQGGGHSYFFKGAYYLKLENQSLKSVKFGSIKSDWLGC
human Dual Specificity Protein Phosphatase 3 (DUSP3), DUSP3 (gene 1845), sequence (P51452 whole entry, looked up): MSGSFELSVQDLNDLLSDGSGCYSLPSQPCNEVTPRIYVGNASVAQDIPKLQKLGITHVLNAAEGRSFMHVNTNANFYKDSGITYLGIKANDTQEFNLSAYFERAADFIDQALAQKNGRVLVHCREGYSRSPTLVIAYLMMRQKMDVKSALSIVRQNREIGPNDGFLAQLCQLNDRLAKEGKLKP

For `O=C(O)c1cccc(Oc2ccccc2)c1`, the call in test [1], in test [2] and in test [3] was inactive.
For the compound `Cc1[nH]cnc1C[C@H]1CCc2c(C)c3ccccc3n2C1=O`, the AC50 in [1] was 13.9 µM (active); in [4], 14.4 µM (active); in test [5], 29.9 µM (active).
For the compound `CCc1cc(SCc2sc(-c3ccc(C(F)(F)F)cc3)nc2CN2CCN(c3ccc(OC)cc3)CC2)ccc1OCC(=O)O`, the AC50 in test [6] is 2.7 µM (active); in test [8], 5.85 µM (active); in test [9] it was 19.8 µM (active). Besides, the call in [7] and in [5] was inactive.
In the case of `COc1ccc(-n2nc(C(F)F)cc2-c2ccc(S(C)=O)cc2)cc1` (stereo unspecified), the compound was called inactive in test [10].
For the compound `CCOC(=O)COc1ccc2c(c1)CC(NCC(O)c1cccc(Cl)c1)CC2` (stereo unspecified), the compound was called inactive in [1] and in test [7]. For the same compound, the AC50 in test [4] is 10.9 µM (active).
As for `CCOc1cccc(-n2cc(C(=O)N3CCN(c4cc(C(=O)O)c5ccccc5c4)CC3)nc2-c2ccc(C)cc2)c1`, in [6], the AC50 was 6.63 µM (active).
For the compound `Nc1nc2ncc(CNc3ccc(C(=O)N[C@@H](CCC(=O)O)C(=O)O)cc3)nc2c(=O)[nH]1`, the figures for the AC50 in test [1], in [7] and in [11] were 11.4 µM (active), 41.1 µM (active) and 37.4 µM (active), respectively.
On to `Cn1c(=O)c2c(ncn2C)n(C)c1=O`, for which the outcome in test [1] was inactive.
As for `COCCOc1cc2cc(C(=O)NC3CCN(C(C)C)CC3)n(CC(=O)Nc3ccc(Cl)cn3)c2cn1`, the compound was classed as inactive in test [10], in test [12] and in test [7]. Also, the AC50 in test [4] is 23.3 µM (active).
Take `C[C@](N)(Cc1ccc(O)c(O)c1)C(=O)O`: the compound was classed as inactive in [10].
With `COc1cccc(-c2ccc(/C=C\CN3CCCCCC3)cc2Cl)c1`, the half-maximal activity concentration (AC50) in test [4] is 1.78 µM (active). The compound was called inactive in test [7].
For the compound `CCn1nc(Cc2ccccc2)cc1C1CCN(C[C@H]2C[C@H](N(C)[C@@H](C(=O)O)C(C)C)C[C@@H]2c2cccc(F)c2)CC1`, the AC50 in test [4] was 13 µM (active).
Take `CNS(=O)(=O)c1cc(C(=O)N2CCC(CCN3C4CCC3CC(n3c(C)nc5ccccc53)C4)(c3cccc(F)c3)CC2)c(Cl)cc1F` (stereo unspecified): the AC50 in test [10] was 39.1 µM (active); in test [6], 8.03 µM (active); in test [14], 10.2 µM (active); in [8], 14.5 µM (active); in test [9] it was 8.32 µM (active). For the same compound, the compound was called inactive in test [13], in [7] and in test [2].
Turning to `O=C(O)CC(O)C(=O)O` (stereo unspecified), the compound was called inactive in test [4], in [12], in [14] and in test [15].
Turning to `Cc1ccc(N)cc1O`, the result in [1], in test [10], in test [13], in [16], in test [12] and in test [7] was inactive. The result in [17], in test [2] and in test [15] was inactive. The AC50 in [18] was 20.1 µM (active).
As to `O=C(OC[C@H]1O[C@@H](OC(=O)c2cc(O)c(O)c(OC(=O)c3cc(O)c(O)c(O)c3)c2)[C@H](OC(=O)c2cc(O)c(O)c(OC(=O)c3cc(O)c(O)c(O)c3)c2)[C@@H](OC(=O)c2cc(O)c(O)c(OC(=O)c3cc(O)c(O)c(O)c3)c2)[C@@H]1OC(=O)c1cc(O)c(O)c(OC(=O)c2cc(O)c(O)c(O)c2)c1)c1cc(O)c(O)c(OC(=O)c2cc(O)c(O)c(O)c2)c1`, the AC50 in test [19] was 3.95 µM (active); in [6], 0.0537 µM (active); in test [7], 0.000698 µM (active); in [5], 0.437 µM (active).
Regarding `C1=CCCC=CCCC=CCC1`, the compound was classed as inactive in test [1].
As for `CCCN(C1CCN(C(=O)C2CCNCC2)CC1)[C@@H]1CCc2ccc(OC)cc2C1`, the call in [4] was inactive.
